# Results published in PubChem BioAssay (Tox21).
# Several values for one entry are separate records, joined by “and”; a condition that tells them apart may be missing. Equal values may be shown once. Results filed as inconclusive are left out. Where a call stands in place of a potency, no number is given. Where a structure was tested more than once in an assay, its records may differ in their call. Activity calls are given as the source filed them. Unless noted, the call rests on the fitted dose curve; in most records, active means well fitted curve in the direction sought with a large enough effect in the repeat runs; inconclusive means weak or mixed curves; inactive means no such curve, though single readings can be large; an effect the other way counts as inactive or inconclusive.
# How the values were obtained:
# [1] = qHTS assay to identify small molecule agonists of the hypoxia (HIF-1) signaling pathway - cell viability counter screen (AID 1224844; calls by dose curve; further: nearly all actives have a fitted effect of over 50% in size; further: potency means the concentration at half of the fitted maximal effect)
# Procedure, shortened: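 Multiplexed with the HRE beta-lactamase assay, this viability read used CellTiter-Glo luminescence (30 min, RT) on HRE-bla ME-180 cells treated 17 hrs with compounds in 0.5% dialyzed FBS medium.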
# [2] = qHTS assay to identify small molecule agonists of H2AX (AID 1224845; active means well fitted activation curve with a large enough effect in the signal ratio in the repeat runs, not every such curve was filed as active; the % refers to the signal ratio; further: potency means the concentration at half of the fitted maximal effect)
# Procedure, shortened: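 Wild-type CHO-K1 cells, plated overnight, exposed 3hr at 37C to 15 concentrations (0.76% DMSO final). Lysed, then HTRF anti-pH2AX (S139) cryptate and anti-H2AX-d2 antibodies, 24 hr room temperature; 665/620 nm emission read.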
# [3] = qHTS assay to identify small molecule agonists of the hypoxia (HIF-1) signaling pathway (AID 1224846; active means well fitted activation curve with a large enough effect in the signal ratio in the repeat runs, not every such curve was filed as active; the % refers to the signal ratio)
# Procedure, shortened: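 Hypoxia-pathway activation was scored as increased beta-lactamase from an HRE-controlled reporter in ME-180 cells; plated at 2,000 cells per well with 0.5% dialyzed FBS, they were exposed 17 hrs to compounds and then given CCF4-AM.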
# [4] = qHTS assay to identify small molecule agonists of H2AX - cell viability counter screen (AID 1224847; calls by dose curve; further: nearly all actives have a fitted effect of over 30% in size; further: potency means the concentration at half of the fitted maximal effect)
# Procedure, shortened: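 Counter-screen for viability: CellTiter-Glo ATP luminescence read after 3 h compound treatment (15-point titration, 0.76% DMSO final) of CHO-K1 cells at 37C, with 30 min room-temperature reagent incubation.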
# [5] = qHTS assay to identify small molecule antagonists of the estrogen related receptor (ERR) signaling pathway from Tox21 library (AID 1224848); further: nearly all actives have a fitted effect of over 50% in size; further: potency means the concentration at half of the fitted maximal effect
# Procedure, shortened: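 ERR reporter cell line (from NTP) seeded 2,000 cells/well, rested 6 h at 37 C/5% CO2, then pin-dosed with compounds in DMSO. After 18 h at 37 C, ONE-Glo added; luminescence read after 30 min at room temperature.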
# [6] = qHTS assay to identify small molecule agonists of the estrogen related receptor (ERR) signaling pathway from Tox21 library (AID 1224849; calls by dose curve; further: nearly all actives have a fitted effect of over 15% in size); settings: ERR reporter cell line, ONE-Glo luciferase, 18 h
# Procedure, shortened: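 Six hours post-seeding at 37 C/5% CO2, ERR cells receive DMSO-solubilised compounds; after 18 h at 37 C, ONE-Glo reagent is applied and luminescence recorded.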
# [7] = qHTS RealTime-Glo MT Cell Viability Assay in HepG2 cells - 24 hour (AID 1224867); further: nearly all actives have a fitted effect of over 50% in size; further: potency means the concentration at half of the fitted maximal effect
# Procedure, shortened: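 Luminescence read-out: viable HepG2 cells reduce a prosubstrate to a NanoLuc substrate, giving a signal proportional to live cell number. Reads taken at 0, 8, 16, 24, 32 and 40 h of compound exposure at 37 C.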
# [8] = qHTS RealTime-Glo MT Cell Viability Assay in HEK293 cells - 32 hour (AID 1224868); further: nearly all actives have a fitted effect of over 50% in size; further: potency means the concentration at half of the fitted maximal effect
# Procedure, shortened: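 Nonlytic real-time viability readout: viable cells convert prosubstrate to NanoLuc substrate, giving luminescence proportional to live cell number. HEK293, 600 cells/well, compound added after 5 h, continuous culture at 37 C.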
# [9] = A CellTox Green Cytotoxicity Assay to monitor cytotoxicity in HEK293 cells - 0 hour (AID 1224869); further: nearly all actives have a fitted effect of over 50% in size
# Procedure, shortened: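 Seeding of HEK293 cells together with cytotoxicity dye preceded a 5 h incubation at 37 C/5% CO2. Test compounds in DMSO were then added and fluorescence monitored across 40 h.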
# [10] = qHTS RealTime-Glo MT Cell Viability Assay in HepG2 cells - 40 hour (AID 1224870); further: nearly all actives have a fitted effect of over 50% in size; further: potency means the concentration at half of the fitted maximal effect
# Procedure, shortened: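 HepG2 cells (600/well) mixed with RealTime-Glo MT reagent, settled 5 h at 37 C/5% CO2 before compound addition. Nonlytic NanoLuc luminescence from viable-cell prosubstrate reduction read repeatedly during 40 h treatment at 37 C.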
SMILES,Potency [1],Potency [2],Potency [3],Potency [4],Potency [5],"activity change, positive = activation ([6]; at 42.5 µM (top of the series))",Potency [7],Potency [8],Potency [9],Potency [10],"activity change, positive = activation ([6]; at 92.4 µM (top of the series))"
O=C(O)Cn1cnnn1,inactive,inactive,inactive,inactive,inactive,4% (inactive),inactive,inactive,inactive,inactive,
O=C1CC2(CCCC2)CC(=O)N1CCCCN1CCN(c2ncccn2)CC1,4.36 µM (active) and inactive,inactive,,inactive,30.6 µM (active) and inactive,-12.4% (inactive),inactive,43.6 µM (active) and inactive,,inactive,-47% (inactive)
O=C(O)c1cc(Cl)cc(Cl)c1,inactive,inactive,inactive,inactive,inactive,,inactive,inactive,,inactive,-3.61% (inactive)
CCCCCC(=O)O[C@]1(C(C)=O)CC[C@H]2[C@@H]3CCC4=CC(=O)CC[C@]4(C)[C@H]3CC[C@@]21C,38.6 µM (active),inactive,,31.6 µM (active),24.2 µM (active) and 7.5 µM (active),-35.8% (inactive),inactive,24.4 µM (active),inactive,inactive,-61% (inactive)
COc1cc(C(=S)N2CCOCC2)ccc1O,inactive,inactive,inactive,inactive,inactive,-0.619% (inactive),inactive,inactive,inactive,inactive,
CCC(CO)(CO)COCC(CC)(CO)CO,inactive,inactive,inactive,inactive,inactive,,inactive,inactive,inactive,inactive,6.39% (inactive)
c1ccc2cc3c(ccc4ccccc43)cc2c1,inactive,inactive,inactive,inactive,,,inactive,inactive,inactive,inactive,
O=C(O)CP(=O)(O)O,inactive,inactive,inactive,inactive,,,inactive,inactive,inactive,inactive,
C=CC(=O)OCCCCCCCC,inactive,inactive,inactive,inactive,inactive,,inactive,inactive,,inactive,2.1% (inactive)
O=Cc1ccc(Cl)cc1,inactive,inactive,inactive,inactive,inactive,,inactive,inactive,inactive,inactive,-1.47% (inactive)
O=C(Oc1ccccc1)c1ccccc1O,inactive,inactive,inactive,inactive,,,inactive,inactive,inactive,inactive,
CC(C)(C)c1ccccc1,inactive,inactive,inactive,inactive,inactive,,inactive,inactive,inactive,inactive,0.862% (inactive)
CC1=CC(=O)c2ccccc2C1=O,21.9 µM (active) and inactive,40.1 µM (active),,40.1 µM (active),43.3 µM (active),-26.5% (inactive),43.6 µM (active),15.5 µM (active),,49 µM (active),-78.8% (inactive)
NCCO,inactive,inactive,inactive,inactive,,,inactive,inactive,inactive,inactive,
NC(N)=Nc1nc(CSCC/C(N)=N/S(N)(=O)=O)cs1,inactive,inactive,,inactive,inactive,8.96% (inactive),inactive,inactive,inactive,inactive,4.57% (inactive)
Cc1cc(OCCOCC[N+](C)(C)Cc2ccccc2)ccc1C(C)(C)CC(C)(C)C,24.4 µM (active) and 23.9 µM (active),inactive,,100 µM (active) and 55.2 µM (active),13.6 µM (active) and 6.68 µM (active),-54.7% (inactive),15.4 µM (active) and 10.7 µM (active),10.9 µM (active) and 7.56 µM (active),inactive,12.2 µM (active) and 8.49 µM (active),-79.5% (inactive)
CC(=O)Nc1ccc(C(=O)CCl)cc1,inactive and 11 µM (active),inactive,inactive,inactive,,,inactive,inactive and 24.5 µM (active),inactive,inactive and 24.5 µM (active),
CC[C@]1(O)C[C@@H]2CN(CCc3c([nH]c4ccccc34)[C@@](C(=O)OC)(c3cc4c(cc3OC)N(C)[C@H]3[C@@](O)(C(=O)OC)[C@H](OC(C)=O)[C@]5(CC)C=CCN6CC[C@]43[C@@H]65)C2)C1,inactive,inactive,inactive,inactive,26.6 µM (active),-22% (inactive) and -33.9% (inactive),,16.9 nM (active) and 4.8 nM (active),inactive,inactive,
